# HPGD block = qHTS Assay for Inhibitors of HPGD (15-Hydroxyprostaglandin Dehydrogenase); Potency, µM, for inactives: at the highest dose activity change, negative = inhibition, hits mostly inhibitors; purified HPGD, NADH fluorescence kinetic, PGE2 substrate; 150,000 compounds, 4.3% hits; further: potency means the concentration at half of the fitted maximal effect
#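 20 nM HPGD preincubated 15 min at room temperature with compound in 50 mM Tris-HCl pH 8, 0.01% Tween 20. Started with 1 mM NAD+ and 30 uM prostaglandin E2; NADH fluorescence (360/450 nm) read 5 times over 30-s intervals, last minus first.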
# JMJD2E inh = qHTS Assay for Inhibitors of Human Jumonji Domain Containing 2E (JMJD2E). Lysine-specific demethylase 4E (Homo sapiens), B2RXH2. JMJD2E catalytic domain, FDH-coupled NADH fluorescence (FDH is formaldehyde dehydrogenase). Potency, µM (series often up to 57.1 µM), inactives show at the top dose activity change, negative = inhibition, actives largely listed as inhibitors. 230,000 compounds, 1.6% hits. AID 2147, 2009;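 further: potency means the concentration at half of the fitted maximal effect; 0% = wells with enzyme and -100% = buffer wells without enzyme; nearly all actives have a fitted effect of over 50% in size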
# ALDH1A1 inh = qHTS Assay for Inhibitors of Aldehyde Dehydrogenase 1 (ALDH1A1); Aldehyde dehydrogenase 1A1 (Homo sapiens), P00352; 220,000 compounds, 7.3% hits; Potency, µM (top dose mostly 75.3 µM), inactives show at the top dose activity, negative = inhibition, usual class: inhibitors; Purified ALDH1A1, NADH fluorescence, propionaldehyde substrate;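 further: potency means the concentration at half of the fitted maximal effect; plate controls were no enzyme wells and a reference inhibitor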
# Target sequence (P00352 whole entry, looked up): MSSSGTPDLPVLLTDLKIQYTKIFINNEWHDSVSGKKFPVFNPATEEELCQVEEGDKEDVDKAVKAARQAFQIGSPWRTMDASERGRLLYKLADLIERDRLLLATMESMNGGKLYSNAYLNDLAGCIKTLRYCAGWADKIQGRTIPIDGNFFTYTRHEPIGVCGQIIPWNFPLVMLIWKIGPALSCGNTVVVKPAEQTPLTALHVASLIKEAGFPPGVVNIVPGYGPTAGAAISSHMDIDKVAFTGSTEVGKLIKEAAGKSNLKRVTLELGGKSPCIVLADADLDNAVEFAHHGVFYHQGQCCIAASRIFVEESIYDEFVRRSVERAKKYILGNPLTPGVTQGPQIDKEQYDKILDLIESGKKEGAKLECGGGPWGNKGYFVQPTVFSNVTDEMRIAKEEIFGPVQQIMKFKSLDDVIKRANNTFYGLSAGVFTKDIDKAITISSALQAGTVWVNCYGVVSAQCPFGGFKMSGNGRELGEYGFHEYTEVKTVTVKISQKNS
# PNC inhibitor = High Content Assay for Compounds that inhibit the Assembly of the Perinucleolar Compartment. 140,000 compounds, 3.1% hits. PC3M PTB-GFP, PNC prevalence imaging, 16 h; active compounds read low. AID 2417, 2010. activity change (PNC), negative = inhibition, % at 10 µM;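 active means readout at or below -70, meaning at least 70% loss of cells showing the perinucleolar compartment, a nuclear body marking cancer cells; inconclusive means readout between -30 and a set limit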;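 further: plate controls were DMSO wells for no effect and camptothecin positive control wells for full effect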
#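 PC3M cells stably expressing PTB-GFP, 750–1000 cells/well, treated 16 h at 37 °C with compound (23 nl of library stock), in duplicate. After paraformaldehyde fixation and Hoechst stain, imaged at 20x; PNC prevalence scored by image analysis.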
# Active calls of the source: *; i = inactive; ? = inconclusive; · = not tested or not shown; [ ] = dose if it differs, or a comment. This is a sample that favours compounds with a hit; in the whole collection about 11% have one here. Unless noted, the call rests on the fitted dose curve; in most records, active means well fitted inhibition curve with a large enough effect (not every such curve was filed as active); inconclusive means small, poorly fitted or top-dose-only effect, or another doubt; inactive means no such curve, though single readings can be large or run the other way. Unless noted, on the % scale 0 is the no-effect control and ±100 the full control effect.
SMILES,HPGD block,JMJD2E inh,ALDH1A1 inh,PNC inhibitor
COc1ccc(S(=O)(=O)N2CCOCC2)cc1NC(=O)CSc1n[nH]c(C(C)C)n1,·,2%,25µM*,·
O=S(=O)(c1ccc(Cl)nc1)N1CCN(c2ncccn2)CC1,·,-1%,·,·
O=c1c(O)c(-c2ccccc2)oc2cc(O)cc(O)c12,-28%,-21%,-2%,·
CC(C)(C)c1nnc2sc(SC/C(O)=C(\C#N)c3nc4ccccc4[nH]3)nn2c1=O,20µM*,4%,?,-95*
c1csc(-c2noc(CN3CCc4sccc4C3)n2)c1,·,-20%,20µM*,·
CC1(C)OC2C[C@](O)(C(N)=O)C[C@H](O)[C@H]2O1 (some centres undefined),0%,-3%,6%,·
Cc1c(C(=O)N2CCCCC2)sc(N)c1C#N,13µM*,-2%,?,-19
COCC(=O)N1CCC2(CC1)CN(c1ccccc1)C2,-9%,·,-11%,·
CCOC(=O)/C(C#N)=C/Nc1ccccc1OC(F)(F)F,·,-3%,·,·
COc1ccc(N2C(=O)CC(N(C)CCc3ccc(OC)c(OC)c3)C2=O)cc1 (centres undefined),·,-17%,0%,·
O=C1ON=C(c2ccccc2)/C1=C\c1ccco1,·,-11%,?,·
CCCCCCC(=O)Nc1cc2c(C)cc(=O)oc2cc1C,-17%,?,5µM*,-119*
COC(=O)[C@@H]1CC[C@H](C)[C@@H](c2ccc(C)cc2)N1C(=O)c1ccc(/C=N\O[C@@H]2O[C@H](COC(C)=O)[C@H](OC(C)=O)[C@H](OC(C)=O)[C@H]2OC(C)=O)cc1,·,·,13%[13.5 µM],·
CC1(C)CC(=NOC(=O)c2ccccc2)CC(C)(C)N1O,-9%,8%,-4%,-27
Cc1ccc(-n2c(C)cc(C(=O)COC(=O)c3ccc[nH]c3=O)c2C)cc1,-5%,-2%,14%,-82*
CCC(=O)Nc1ccc(F)c(Cl)c1,1%,2%,4%,-106*
N#C/C(=C\c1ccc(OC(=O)c2ccc(Br)s2)cc1)c1nc2ccccc2[nH]1,-14%,18µM*,0%,-16
O=C(Nc1cc(S(=O)(=O)Nc2ccccc2Cl)ccc1O)c1sc2cc(Cl)ccc2c1Cl,·,-2%,8%,·
O=C(Nc1ccc2c(c1)OCO2)N1CCN(C(=O)C2CCCO2)CC1 (centres undefined),-12%,6%,-1%,-100*
CCOc1ccc(C(Nc2cccnc2)c2cc(Cl)c3cccnc3c2O)cc1 (centres undefined),·,-18%,1.3µM*,·
CC1(C)[C@@H](OC(=O)CCC(=O)O)CC[C@@]2(C)[C@H]1CC[C@@]1(C)[C@H]2C(=O)C=C2[C@H]3C[C@](C)(C(=O)O)CC[C@]3(C)CC[C@@]21C,1%,3%[25.5 µM],9%[20.9 µM],·
CCC(=O)N1CCc2cc(S(=O)(=O)NC(C(=O)NC(C)c3ccccc3)C(C)C)ccc21 (centres undefined),-4%,4%,17%,?
CCN1CCN(CCCNC(=O)C2c3ccccc3C(=O)N(C)C2c2ccc(OC)cc2)CC1 (centres undefined),-12%,0%,3%,-20
S=c1[nH]c2ccc(Cl)cc2[nH]1,10µM*,3%,8.9µM*,5
COC(=O)C1CCN(C(=O)COC(=O)CCc2nc3ccccc3c(=O)[nH]2)CC1,-7%,1%,-11%,?
SMILES,HPGD block,JMJD2E inh,ALDH1A1 inh,PNC inhibitor
CCOc1c(Br)cc(CNc2ccc3c(c2)OCCO3)cc1OC,?,3%,2%,-98*
CCN(CC)c1nc(-c2ccccn2)nc(-c2ccccc2)c1C#N,·,4%,-9%,·
O=C(Cn1cnc2c(nnn2Cc2ccccc2)c1=O)c1ccccc1,22µM*,9%,-16%,-9
COc1ccc2c(c1)c1ccc3c(c1n2C)C(=O)C=CC3=O,·,-13%,0.28µM*,·
C=CCn1cc(C(=O)NCC2CCCO2)c(=O)c2cc(S(=O)(=O)N3CCCCCC3)ccc21 (centres undefined),-11%,-11%,13µM*,-2
CN(C)CCNC(=O)C(C(=O)c1ccc(F)cc1)n1ccccc1=O (centres undefined),-8%,2%,7%,28
CCOc1ccc(C(C)NC(=O)C2CCC2)cc1 (centres undefined),25µM*,10%,-1%,21
COCCCNC(=O)/C=C/c1ccc(Cl)cc1,-21%,-1%,4%,0
CCOC(=O)C1=C(C)Nc2ccccc2N=C1NC(=O)/C=C/c1ccc(OC)cc1OC,·,?,20µM*,·
CCN(CC)c1ccc(C(=S)NCc2ccccc2)cc1,·,-27%,10µM*,·
CN1N=C(C(=O)N2CCN(c3ccc([N+](=O)[O-])cc3)CC2)CCC1=O,-10%,6%,?,-94*
CCC(=O)N1CCN(c2ccc(NC(=S)NC(=O)c3ccc(OC)c([N+](=O)[O-])c3)cc2)CC1,·,12%,11µM*,·
O=C(Nc1ccccc1N1CCOCC1)c1ccc(Br)o1,?,2%,?,27
COc1ccc(/C=N/NC(C)(C)C)c(OC)c1,·,?,20µM*,·
COc1ccc(Cl)cc1NC(=O)CN1CCc2ccccc21,·,-5%,7.9µM*,·
O=S(=O)(Cc1ccccc1)N1CCn2c(nc3ccccc32)C1,-3%,-5%,-2%,-87*
COCCCNC(=O)c1ccc(N2CCCC2)c(NS(=O)(=O)c2ccc(C)cc2)c1,-25%,?,14µM*,7
S=C(NCCN1CCOCC1)Nc1ccccc1Cl,-12%,-5%,-1%,?
O=C1/C(=C/C=C/c2ccccc2)Oc2c1ccc(O)c2CN1CCN(CCO)CC1,·,-16%,·,·
CCCCN1C(=O)/C(=C/C=C2\Oc3ccccc3N2CC)SC1=S,·,-1%,?,·
CN(C)c1ccc(/C=c2/sc3n(c2=O)NC2(c4ccccc4)N(C)C(=O)N(C)C2(c2ccccc2)N=3)cc1 (centres undefined),-6%,2%,12%,-84*
CCOC(=O)CNC(=O)N1CCCC(C(=O)c2cccc(Cl)c2)C1 (centres undefined),·,-2%,-4%,·
CCCc1nc2sc3c(c2c(=O)n1NC(=O)c1ccco1)CC(C)(C)OC3,-8%,-2%,?,24
COCCCNC(=O)CCCn1c(=O)[nH]c2ccccc2c1=O,-17%,-2%,-7%,?
CC(C)(C)C(=O)NC(=S)Nc1ccccc1C(=O)Nc1ccccc1,-3%,-8%,25µM*,45
SMILES,HPGD block,JMJD2E inh,ALDH1A1 inh,PNC inhibitor
Cc1ccc(S(=O)(=O)N/N=C2/CC(c3ccccc3)Oc3ccccc32)cc1[N+](=O)[O-] (centres undefined),-29%,-20%,7.1µM*,16
O=[N+]([O-])c1ccc(Cl)c(/C=N/n2c(C3CCCCC3)n[nH]c2=S)c1,0.63µM*,-1%,?,-19
O=C1C2CCCN2C(c2ccco2)N1c1ccc(F)cc1 (centres undefined),·,-11%,3%,·
COc1ccc(Cn2nnnc2C(c2cccs2)N2CCN(c3ccccc3)CC2)cc1 (centres undefined),-17%,6%,-6%,29
CCN(CC)S(=O)(=O)c1ccc(-c2nnco2)cc1,-10%,6%,-2%,-100*
CCOC(=O)/C(C#N)=C/c1cc(C)n(-c2ccc(C)cc2)c1C,-14%,?,11µM*,-10
c1ccc(CC2CCN(c3nc4ccccc4n4nnnc34)CC2)cc1,?,?,?,33
O=C1OC(Cc2ccccn2)C(O)=C1C1=NCCCN1 (centres undefined),-4%,5%,-2%,-83*

# Compound activity (PubChem BioAssay)
